Assay outcomes from PubChem.
BAZ2B inh – qHTS Assay for Inhibitors of BAZ2B | Bromodomain adjacent to zinc finger domain protein 2B (Homo sapiens), Q9UIF8 | AlphaScreen BAZ2B-H3K14Ac peptide displacement | Potency, µM (top dose mostly 114 µM), for the others: at the top dose activity change, negative = inhibition, hits mostly inhibitors | hit rate 4.4% among 360,000 | AID 504333, 2011; note: potency is the fitted concentration of half-maximal effect; % is set by controls: 0 for no effect and ±100 for the full control effect; nearly all actives have a fitted effect of over 60% in size
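BAZ2B 50 nM plus b-H3(5-23)K14Ac 50 nM, PBS pH 7.4/0.01% Tween-20, 30 min RT; compound added (max 110 uM), 30 min RT; streptavidin donor/Ni-chelate acceptor beads 10 ug/mL final, 20 min dark; AlphaScreen read.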
CtBP-E1A blk – qHTS Assay for Inhibitors of the CtBP/E1A Interaction; CtBP / adenovirus E1A interaction (AlphaScreen); AlphaScreen GST-E1A/His-CtBP binding, 1536-well; stronger effect = lower value; hit rate 0.49% among 340,000; activity change, % (no concentration beside the values); in the data active = activity change below about -65%; inconclusive = mostly about -30% to -63%; note: % is set by controls: 0 for no effect and ±100 for the full control effect
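AlphaScreen with 125 nM GST-E1A and 125 nM His-CtBP (5X stocks) in Tris pH 8.0, 300 mM NaCl, BSA, Tween 20, TCEP. Compounds preincubated 2 h at 37 deg C, then glutathione donor/nickel acceptor beads added for 1 h at 37 deg C in dark.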
JMJD2A Tudor – qHTS Assay for Inhibitors of JMJD2A-Tudor Domain; AlphaScreen JMJD2A-Tudor / H3K4me3 peptide binding; Potency, µM (doses to about 114 µM), inactives show at the top dose activity change, negative = inhibition, hits mostly inhibitors; hit rate 4.4% among 390,000; AID 504339, 2011; note: potency is the fitted concentration of half-maximal effect; % is set by controls: 0 for no effect and ±100 for the full control effect; nearly all actives have a fitted effect of over 50% in size
Six1-Eya2 inh – qHTS Assay for Inhibitors of the Six1/Eya2 Interaction. hit rate 0.56% among 360,000. AlphaScreen GST-Six1/His-Eya2 binding, biochemical; stronger effect = lower value. activity change, % (test concentration not listed). AID 651725, 2012. Homeobox protein SIX1 (Homo sapiens) + Protein phosphatase EYA2 (Homo sapiens), …; in the data active = activity change below about -65%; inconclusive = mostly about -30% to -63%; note: % is set by controls: 0 for no effect and ±100 for the full control effect
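Compounds are tested against tagged Six1 and Eya2 proteins bridged by glutathione donor and nickel acceptor beads; after a one-hour incubation at 37 °C without light, AlphaScreen emission is recorded.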
G9a block – qHTS Assay for Inhibitors of Histone Lysine Methyltransferase G9a. G9a H3K9 monomethylation, AlphaScreen, 2 h. Potency, µM (highest dose often 102 µM), for inactives: at the top dose activity, negative = inhibition, hits mostly inhibitors. AID 504332, 2011. hit rate 8.8% among 350,000; note: potency is the fitted concentration of half-maximal effect; % is set by controls: 0 for no effect and ±100 for the full control effect; nearly all actives have a fitted effect of over 75% in size
Target sequence (Q96KQ7 913-1193 limits assumed): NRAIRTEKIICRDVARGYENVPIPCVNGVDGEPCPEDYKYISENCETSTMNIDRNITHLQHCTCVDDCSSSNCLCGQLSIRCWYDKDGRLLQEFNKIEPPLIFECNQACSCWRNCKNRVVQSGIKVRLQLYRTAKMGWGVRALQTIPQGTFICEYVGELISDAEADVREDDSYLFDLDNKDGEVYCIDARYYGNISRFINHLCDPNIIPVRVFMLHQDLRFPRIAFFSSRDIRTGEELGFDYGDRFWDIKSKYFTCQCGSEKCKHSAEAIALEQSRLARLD
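G9a (20 nM) was preincubated 15 min with compound, then reacted 2 h at room temperature with 500 nM biotin-H3K9 peptide and 20 µM SAM. Monomethyl-H3K9 detected by AlphaScreen using anti-H3K9me1 antibody.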
HP1b chromo inh – HTS for Inhibitors of HP1-beta Chromodomain Interactions with Methylated Histone Tails | AlphaScreen HP1-beta / biotin-H3K9me3 peptide binding | hit rate 0.56% among 390,000 | AID 540317, 2011 | Chromobox protein homolog 1 (Homo sapiens), P83916 | Potency, µM (top dose mostly 114 µM), for the others: at the highest dose activity change, negative = inhibition, actives largely listed as inhibitors; note: potency is the fitted concentration of half-maximal effect; nearly all actives have a fitted effect of over 70% in size
Target sequence (P83916 whole entry, looked up): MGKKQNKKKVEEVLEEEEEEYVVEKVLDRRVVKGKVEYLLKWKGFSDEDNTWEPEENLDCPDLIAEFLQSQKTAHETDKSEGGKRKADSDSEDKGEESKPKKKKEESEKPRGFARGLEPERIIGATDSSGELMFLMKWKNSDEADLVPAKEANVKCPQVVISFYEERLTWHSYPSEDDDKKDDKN
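Compound inhibition of the preformed complex between 50 nM HP1-beta and 50 nM biotinylated H3K9me3 peptide was read by AlphaScreen. Buffer was PBS pH 7.4 with 0.01% Tween-20. Incubations ran 30 min at room temperature, with 10 ug/mL donor/acceptor beads.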
Starred values were filed as active, the others as inactive; ? = inconclusive; . = not tested or not shown; [ ] = dose if it differs, or a comment. Only some compounds are listed: those with a hit (about 10% of all), similar ones and a draw of the others. Unless noted, calls come from the whole dose curve; as a rule, active = well fitted inhibition curve with a large enough effect; inconclusive = small, poorly fitted or top-dose-only effect; inactive = no such curve, though single readings can be large or run the other way.

SMILES	BAZ2B inh	CtBP-E1A blk	JMJD2A Tudor	Six1-Eya2 inh	G9a block	HP1b chromo inh
Cc1ccc2onc(CC(=O)N3CCN(c4cccc(Cl)c4)CC3)c2c1	?	.	-34.9%	.	-44.3%[59 µM]	10.7%
Cc1ccc(N2CCN(C(=O)c3cccn4c(=O)c5ccc(Cl)cc5nc34)CC2C)cc1 (stereo not drawn)	6.0%	.	-16.7%	.	-3.2%[59 µM]	30.3%
COc1ccc(/C(C)=N/NC(=S)NCCc2ccccc2)cc1	25.1µM*	-17.0	?	-14.6	-39.5%	-13.1%
O=C(c1ccc2c(c1)N(Cc1cccc(Cl)c1)C(=O)c1ccccc1S2(=O)=O)N1CCN(Cc2ccccc2)CC1	-4.3%	.	-22.4%	.	-33.2%[59 µM]	12.3%
CCOc1ccc(Nc2cc(C)nc3nc(Cc4ccc(Cl)cc4)nn23)cc1	-19.1%	.	-26.4%	.	-37.6%[59 µM]	42.9%
CCOc1ccccc1Nc1nnc(SCC(=O)Nc2cccc(S(=O)(=O)NC3=NCCCCC3)c2)s1	-8.8%	-10.9	-7.5%	-16.1	39.8µM*	22.0%
Cc1ccc(Nc2ccc(N3CCN(C(=O)c4ccc([N+](=O)[O-])cc4)CC3)nn2)cc1	-22.3%	.	-20.8%	.	-26.0%[59 µM]	13.2%
COC(=O)C(CC(C)C)NC(=O)C(N)Cc1ccccc1 (stereo not drawn)	3.8%	6.5	?	4.5	44.7µM*	11.8%
COc1cccc(-c2nnc(SCC(=O)NC3CCCCC3)o2)c1	-5.8%	.	-15.4%	.	8.91µM*	-13.3%
COc1ccccc1/C=C/C(=O)Nc1ccc(S(=O)(=O)Nc2cc(C)nc(C)n2)cc1	?	-6.3	-10.4%	-12.5	35.5µM*	9.4%
COC(=O)c1cc2oc(C)cc2n1CC(=O)N1CCCc2ccccc21	89.1µM*	-15.8	?	?	?	-20.3%
COc1cccc(CN(CC(=O)NC2CCCC2)C(=O)c2csnn2)c1	5.7%	-2.1	9.9%	0.0	1.1%[59 µM]	25.0%
CCN(CC)c1ccc(NC(=O)COc2ccccc2C#N)cc1S(=O)(=O)Nc1ccccc1OC	-34.3%	-12.0	?	5.5	2.51µM*	?
CC[n+]1ccc(C)c2cc(SC(F)(F)F)ccc21	-16.9%	0.0	-22.2%	9.6	7.94µM*	59.7%
Cc1c(OCc2nn[nH]n2)ccc2c3c(c(=O)oc12)CCC(C)C3 (stereo not drawn)	4.3%	-11.1	4.5%	-9.1	50.1µM*	17.8%
Cc1cccc(OCCC(=O)OCC(=O)Nc2c(C)nn(-c3ccccc3)c2C)c1	-2.9%	9.1	-6.9%	-2.6	35.5µM*	26.8%
CCOC(=O)C=C(C(=O)OCC)C(=O)OCC	-2.7%	0.0	-6.5%	23.4	12.6µM*	?
Cc1cc(=O)n(CC(=O)NCc2ccc(OC(C)C)cc2)c2c1c(C)nn2-c1cccc(F)c1	-2.9%	.	-18.7%	.	12.7%[59 µM]	-5.6%
Cc1nn2c(=O)cc(COC(=O)c3ccccc3NC(=O)C(C)C)nc2s1	-13.7%	.	8.9%	.	-3.0%[12.7 µM]	38.7%
Cc1cc(C)cc(-n2c(C)nc3cc(C(=O)NCc4ccccc4Cl)ccc32)c1	-17.0%	.	-27.2%	.	-32.1%[59 µM]	20.2%
COC(=O)/C=C1/N/C(=N\c2nc(C)cc(C)n2)N(c2cccc(C)c2)C1=O	-21.3%	2.7	22.4µM*	0.9	-27.5%	24.1%
CC(/C=C1\SC(=S)N(CC(=O)O)C1=O)=C\c1ccccc1	-15.5%	3.9	-16.7%	9.5	12.5%[59 µM]	-0.7%
[O-]/[N+](=C\c1cccc(Br)c1)c1ccccc1	26.7%	4.6	-15.5%	-0.8	39.8µM*	14.3%
Cc1ccc(CNC(=O)CCn2cnc3ccccc3c2=O)cc1	-30.2%	.	-29.4%	.	-12.6%[59 µM]	2.0%[57 µM]
N#Cc1ccccc1NC(=O)C(=O)NCC(c1cccnc1)N1CCN(c2ccccc2)CC1 (stereo not drawn)	-9.3%	.	-29.9%	.	0.5%[59 µM]	49.8%
SMILES	BAZ2B inh	CtBP-E1A blk	JMJD2A Tudor	Six1-Eya2 inh	G9a block	HP1b chromo inh
Cc1ccc(NC(=O)CN2C(=O)COc3ccc(S(=O)(=O)Nc4ccccc4)cc32)c(C)c1	-12.2%	.	-10.7%	.	-16.7%[59 µM]	33.4%
CC1(C)NC(=O)N(CC(=O)OCc2cc(=O)n3cc(Br)ccc3n2)C1=O	.	7.8	-2.9%	3.7	0.1%	20.9%
CC(=O)Oc1ccc(/C=C/c2nc3ccccc3c(=O)o2)cc1	9.4%	-20.4	-20.5%	-20.2	.	24.0%
CC(=O)Nc1c(O)cc(Br)c2nonc12	.	.	-18.5%[57.1 µM]	.	.	15.6%[57 µM]
COc1ccc(/C=N/Nc2ncc(-c3ccccc3)cn2)c(OC)c1	-5.3%	-12.8	?	-0.6	-7.1%[59 µM]	10.2%
O=C(NC(=S)Nc1cccnc1Cl)c1ccco1	-22.2%	.	-21.1%	2.7	56.2µM*	?
CCOc1ccc(NC2CCN(C(C)=O)CC2)cc1	-0.5%	0.2	-27.2%	-6.5	50.1µM*	23.8%
CCCN1CCN(CCCNC(=O)c2cc3c(=O)oc4ccc(C)cc4c3s2)CC1	-4.1%	2.3	-9.7%	-2.8	-0.6%	21.9%
NC(=S)N/N=C/c1ccc(-c2ccccc2)o1	?	-2.2	-35.5%	-8.4	6.31µM*	14.1%
COc1ccc(Cl)cc1Nc1nc(-c2sc(NC(=O)c3ccccc3)nc2C)cs1	56.2µM*	.	.	.	35.5µM*	.
CCOc1cc(-c2cc(-c3ccc(C)cc3)nc(N)c2C#N)ccc1O	-11.6%	-5.8	-13.3%	-15.5	-32.9%[59 µM]	28.6%
COc1ccc(S(=O)(=O)NCc2ccccn2)cc1NC(=O)c1ccccc1C	?	-9.4	1µM*	22.4	-34.8%	10.6%
COC(=O)c1c(C)oc2ccc(N(C(=O)c3ccncc3)S(=O)(=O)c3c(C)cc(C)cc3C)cc12	0.9%	.	-18.0%	.	-24.2%[59 µM]	12.7%
Cc1nc2ccccc2c(=O)n1/N=C/c1ccc2ccccc2c1O	?	-7.8	?	?	28.2µM*	12.0%
COc1ccccc1CNC(=O)c1cc2sccc2n1Cc1ccc(Cl)cc1	-2.8%	.	-25.5%	.	-2.0%[59 µM]	26.3%
O=C(COC(=O)c1cc([N+](=O)[O-])ccc1N1CCOCC1)Nc1ncc(Cl)cc1Cl	44.7µM*	-3.9	?	6.9	9.2%[12.7 µM]	1.1%
COc1ccc(CCNC(=O)C2(c3cccs3)CCOCC2)cc1OC	-0.4%	.	-0.3%	.	9.5%[59 µM]	33.6%
CCN1c2ccccc2N(C)C1(C)c1ccccc1 (stereo not drawn)	28.2µM*	-25.6	8.91µM*	?	2.51µM*	31.6µM*
